Measurements taken from the supplement of paper PMC10981050.
Where “and” joins values, the source holds several entries; their conditions need not be identical. Equal values may be shown once. Where a name gives a salt, the structure may show the parent alone.

Tests used:
Assay in all cases: cell viability relative to vehicle control; higher = less cytotoxic
Settings in all cases: 10 µM
K562 = test system: K562
Outline: (§1)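 Mutant clones made by CRISPR editing and their isogenic wild-type counterparts, from four leukaemia lines, were exposed to a single 10 µM dose of each library compound for 48 h. The supernatant was then removed and CellTiter-Glo luminescence was read. Viability was reported as percent of the on-plate vehicle control.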

MARIMO = test system: MARIMO
Outline: as §1

MOLM14 = test system: MOLM14
Outline: as §1

OCI-AML2 = test system: OCI-AML2
Outline: as §1

| Structure (SMILES) | cell viability (K562; SRSF2 genotype: SRSF2 P95H/wt) | cell viability (K562; SRSF2 genotype: SRSF2 wt/wt) [%] | cell viability (MARIMO; SRSF2 genotype: SRSF2 P95H/wt) [%] | cell viability (MARIMO; SRSF2 genotype: SRSF2 wt/wt) [%] | cell viability (MOLM14; SRSF2 genotype: SRSF2 P95H/wt) [%] | cell viability (MOLM14; SRSF2 genotype: SRSF2 wt/wt) [%] | cell viability (OCI-AML2; SRSF2 genotype: P95H/wt) [%] | cell viability (OCI-AML2; SRSF2 genotype: wt/wt) [%] |
| --- | --- | --- | --- | --- | --- | --- | --- | --- |
| O=C1CCc2cc(OCCCCc3nnnn3C3CCCCC3)ccc2N1 [Cilostazol] | 97.9% and 98.4% | 96.8 | 103 | 102 | 100 | 101 | 109 | 97.9 |
| CC(C)(C)c1cc(/C=C(\C#N)C(N)=S)cc(C(C)(C)C)c1O [Tyrphostin AG 879 (AG 879)] | 22.1% and 17.9% | 25.2 | 73.5 | 68.3 | 20.1 | 14.8 | 7.33 | 15.8 |
| OCCOCCN1CCN(C(c2ccccc2)c2ccc(Cl)cc2)CC1 (configuration not stated) [Hydroxyzine pamoate] | 88.7% and 98% | 100 | 79.8 | 91.8 | 79.9 | 96.4 | 87.9 | 94.6 |
| CC(C)C1=CC2=CC[C@@H]3[C@](C)(CCC[C@@]3(C)C(=O)O)[C@H]2CC1 [Abietic Acid] | 113% and 104% | 98.8 | 105 | 115 | 99.5 | 105 | 90.9 | 95.5 |
| CC(C)(Oc1ccc(C2CC2(Cl)Cl)cc1)C(=O)O (configuration not stated) [Ciprofibrate] | 101% and 96.8% | 97.7 | 89.6 | 106 | 98 | 99.4 | 94.3 | 110 |
| O=C(c1cncc(Br)c1)N1CCC(N2CCCC2)CC1 | 103% and 100% | 98.7 | 106 | 100 | 101 | 101 | 104 | 120 |
| Cn1nnc(-c2ccc(-c3ccc(N4C[C@H](CO)OC4=O)cc3F)cn2)n1 [Tedizolid] | 87.1% and 82.2% | 83.3 | 77.3 | 88.1 | 89.4 | 85.5 | 79.9 | 81.6 |
| CCOC(=O)c1ccc(O)c(OC)c1 [Ethyl Vanillate] | 97.5% and 92.9% | 100 | 105 | 108 | 94.1 | 104 | 103 | 91.1 |
| CCCCCCCC(=O)CCc1ccc(O)c(OC)c1 [6-Paradol] | 93.9% and 99.3% | 104 | 93.3 | 99.7 | 94.3 | 104 | 94.1 | 91.6 |
| O=C(Cn1ccnc1[N+](=O)[O-])NCc1ccccc1 [Benznidazole] | 96.1% and 92.1% | 95.9 | 96.6 | 92.8 | 97.1 | 99.4 | 103 | 100 |
| C=CC(=O)Nc1ccc2ncnc(Nc3ccc(OCc4cccc(F)c4)c(Cl)c3)c2c1 | 25.1% and 46.8% | 60 | 28.4 | 44.3 | 12.6 | 7.61 | 1.91 | 20.6 |
| Cc1cc(C(=O)O)n[nH]1 | 108% and 101% | 103 | 104 | 111 | 96.4 | 111 | 101 | 104 |
| CCC(CC)n1ccc2c(C(=O)NCc3c(C)cc(C)[nH]c3=O)cc(C#N)cc21 | 107% and 101% | 95.5 | 103 | 112 | 100 | 100 | 95 | 102 |
| Nc1nnc(-c2cccc(Cl)c2Cl)c(N)n1 [Lamotrigine] | 95.7% and 94.8% | 95 | 94.7 | 107 | 102 | 103 | 101 | 98.3 |
| COc1cc2c(c(OC)c1OC)-c1c(cc3c(c1OC)OCO3)C[C@H](C)[C@](C)(O)[C@H]2OC(=O)c1ccccc1 [Schisantherin A] | 102% and 111% | 97.5 | 89.3 | 102 | 100 | 102 | 106 | 102 |
| COc1cc(N2CCN(C)CC2)ccc1Nc1nccc(-c2cn(C)c3cnccc23)n1 | 63.7% and 63.4% | 79.2 | 41 | 39.1 | 3.24 | 1.65 | 6.46 | 11.4 |
| Cc1ncc([N+](=O)[O-])n1C [Dimetridazole] | 106% and 99.5% | 105 | 109 | 106 | 99.1 | 103 | 105 | 109 |
| COc1ccc(/C=C/c2cc(OC)cc(=O)o2)cc1 [Yangonin] | 108% and 102% | 104 | 97.7 | 99.3 | 115 | 114 | 94.1 | 98.2 |
| CCOC(C)OCCc1ccccc1 (configuration not stated) [Efetaal] | 105% and 100% | 108 | 97.8 | 99.3 | 107 | 107 | 104 | 98.9 |
| Cc1ccc(-n2[nH]c(C)c(N=Nc3cccc(-c4cccc(C(=O)O)c4)c3O)c2=O)cc1C [Eltrombopag olamine] | 76% and 80.3% | 69.3 | 54.9 | 69 | 75.4 | 68.5 | 66.3 | 60.3 |
| O=C(NCc1ccncc1)C12CC3CC(C1)CC(c1ccc(Cl)cc1)(C3)C2 | 73.1% and 84.6% | 72.3 | 75.4 | 74.2 | 61 | 57.4 | 64.5 | 55.1 |
| OCCN(CCO)c1nc(N2CCCCC2)c2nc(N(CCO)CCO)nc(N3CCCCC3)c2n1 [Dipyridamole (Persantine)] | 95.7% and 95.1% | 94.8 | 93.1 | 114 | 111 | 107 | 99.9 | 108 |

| Structure (SMILES) | cell viability (K562; SRSF2 genotype: SRSF2 P95H/wt) | cell viability (K562; SRSF2 genotype: SRSF2 wt/wt) [%] | cell viability (MARIMO; SRSF2 genotype: SRSF2 P95H/wt) [%] | cell viability (MARIMO; SRSF2 genotype: SRSF2 wt/wt) [%] | cell viability (MOLM14; SRSF2 genotype: SRSF2 P95H/wt) [%] | cell viability (MOLM14; SRSF2 genotype: SRSF2 wt/wt) [%] | cell viability (OCI-AML2; SRSF2 genotype: P95H/wt) [%] | cell viability (OCI-AML2; SRSF2 genotype: wt/wt) [%] |
| --- | --- | --- | --- | --- | --- | --- | --- | --- |
| O=C(O)[C@@]1(CCCCCCOc2ccc(Cl)cc2)CO1 [Etomoxir (Na salt)] | 113% and 110% | 115 | 104 | 110 | 106 | 108 | 107 | 96.8 |
| Cn1c(-c2ccccc2C(F)(F)F)nnc1C12CCC(c3noc(C4CC(F)(F)C4)n3)(CC1)CC2 | 87.3% and 92.5% | 84.7 | 88 | 99.8 | 79.8 | 87.7 | 99 | 94.8 |
| N#CCC1(n2cc(-c3ncnc4[nH]ccc34)cn2)CN(C2CCN(C(=O)c3ccnc(C(F)(F)F)c3F)CC2)C1 | 99.3% and 104% | 107 | 97.5 | 101 | 97.6 | 102 | 108 | 110 |
| N#Cc1cc2cc(CN3CCC(Nc4ncnc5sc(CC(F)(F)F)cc45)CC3)ccc2[nH]1 | 3.53% and 2.57% | 19.3 | 44.3 | 51.2 | 22.6 | 23.4 | 0.63 | 21.5 |
| Cc1cc(Nc2cc(CN3CCOCC3)c3nc(C)c(Cc4ccc(Cl)cc4F)n3n2)n[nH]1 | 88.8% and 88% | 84 | 73.1 | 110 | 19.7 | 16.5 | 34.7 | 53 |
| COC(=O)[C@H](CCSC)NC(=O)c1ccc(NC[C@@H](N)CS)cc1-c1ccccc1 | 104% and 105% | 110 | 77.4 | 78.5 | 83.4 | 90.1 | 113 | 113 |
| NC(=O)[C@@H]1CCCN1C(=O)[C@H](Cc1c[nH]cn1)NC(=O)[C@@H]1CCC(=O)N1 [Protirelin] | 99.8% and 93.1% | 104 | 99.2 | 108 | 101 | 100 | 102 | 100 |
| COc1cc(-c2cc(-c3cccc(O)c3)cnc2N)cc(OC)c1OC | 13.5% and 28.9% | 15.6 | 78.2 | 72.5 | 81.9 | 83 | 83.5 | 83.1 |
| O=c1cc(N2CCOCC2)oc2c1ccc1ccccc12 | 96.7% and 102% | 99.6 | 93.3 | 102 | 89.2 | 96.7 | 87.6 | 96.7 |
| OCCc1ccc(O)c(O)c1 [Hydroxytyrosol] | 94.8% and 103% | 98.2 | 90.5 | 103 | 97.5 | 104 | 105 | 106 |
| Fc1ccc2[nH]ccc2c1-c1nc(N2CCOCC2)c2sc(CN3CCN(CC4CC4)CC3)cc2n1 | 77.2% and 81.7% | 76.6 | 68.5 | 67.3 | 45.5 | 45.1 | 40.4 | 34.5 |
| CC(C)Oc1ccc(-c2nn([C@@H](C)c3oc4ccc(F)cc4c(=O)c3-c3cccc(F)c3)c3ncnc(N)c23)cc1F | 89.1% and 94.3% | 87.6 | 84.8 | 94.9 | 77 | 71.8 | 67.4 | 72.3 |
| C[C@H](NC(=O)CCC(F)(F)F)C(=O)N[C@@H]1C(=O)N(CCO)c2ncccc2-c2ccccc21 | 103% and 104% | 95.9 | 97.4 | 108 | 109 | 103 | 89.4 | 99.8 |
| Nc1ncnc2c1ncn2[C@@H]1O[C@H](CO)[C@@H](O)[C@@H]1O [Vidarabine monohydrate] | 105% and 101% | 110 | 86 | 98.5 | 97.6 | 103 | 110 | 119 |
| CC(C)=CCC[C@@H](C)CC=O [Citronellal] | 104% and 96.5% | 112 | 96.2 | 102 | 103 | 106 | 105 | 114 |
| Cc1oncc1C(=O)Nc1ccc(C(F)(F)F)cc1 [Leflunomide] | 93.4% and 96.5% | 86.8 | 94.9 | 90.1 | 102 | 98.3 | 80.3 | 85.1 |
| COc1ccccc1OCC(O)CN1CCN(CC(=O)Nc2c(C)cccc2C)CC1 (configuration not stated) [Ranolazine (Ranexa)] | 99.1% and 96.1% | 91.9 | 96.6 | 102 | 97.8 | 99.2 | 94.9 | 102 |
| CN1CCC(=C2c3ccccc3CCn3c(C=O)cnc32)CC1 [Alcaftadine] | 102% and 104% | 100 | 100 | 94.7 | 99.7 | 99.4 | 109 | 97.4 |
| O=C(NCc1cccc(O)c1)Nc1nc(-c2ccncc2)cs1 | 92% and 95.8% | 106 | 65.6 | 85.8 | 25.3 | 60.8 | 18.8 | 27.6 |
| OC[C@H]1O[C@H](OC[C@H]2O[C@H](O[C@]3(CO)O[C@H](CO)[C@@H](O)[C@@H]3O)[C@H](O)[C@@H](O)[C@@H]2O)[C@H](O)[C@@H](O)[C@H]1O [Raffinose] | 97.9% and 96.4% | 95.4 | 97.2 | 103 | 103 | 98.1 | 94.5 | 98.6 |
| CCOC(=O)/C=C/c1ccc(O)c(O)c1 [Ethyl caffeate] | 88.5% and 88.6% | 95 | 44.4 | 80.5 | 78.1 | 78.1 | 76.8 | 77.7 |
| NC(=S)c1ccncc1 [Thioisonicotinamide] | 107% and 101% | 98.9 | 96.9 | 105 | 103 | 105 | 99.4 | 110 |
